# BL2 CD40 inh = CD40 pathway inhibition in BL2 cells; BL2 NF-kB luciferase reporter, CD40L-induced, 4 h; inhibition, % at 10 µM; 83,000 tested, 0.94% active; AID 1053188;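 active = mean inhibition of at least 50% with a set share of replicates also reaching that level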;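 note: 0% = neutral control wells and 100% = IKK inhibitor VII at 50 µM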
# The depositor's hits bear a star; [ ] = another dose, or the depositor's remark. The sample as a whole holds a higher share of hits than the screen did.
SMILES,BL2 CD40 inh
O=C(Nc1ccccn1)c1ccc(S(=O)(=O)N2CCCC2)cc1,-57
O=C(Cc1ccccc1)N1CC[C@@H]2[C@H]1c1cc(-c3cccc(F)c3)ccc1N[C@@H]2CO,70*[25 µM]
OC[C@H]1N[C@@H](CNCC2CCC2)[C@@H]1c1ccc(C2=CCCCC2)cc1,3[25 µM]
C[C@@H]1CCCCO[C@H](CN(C)Cc2ccc(C(F)(F)F)cc2)[C@H](C)CN([C@@H](C)CO)C(=O)c2cc(NC(=O)Nc3cccc4ccccc34)ccc2O1,15[25 µM]
COC(=O)[C@@H]1[C@@H](CO)[C@@H]2Cn3c(ccc(C4=CCCCC4)c3=O)[C@@H]2N1Cc1ccc2c(c1)OCO2,-4[25 µM]
CCCCNC(=O)C1(C)CCN1C(=O)c1ccc(C)c(F)c1 (configuration not stated),3
COc1ccc(-c2ccc3n(c2=O)C[C@@H]2[C@@H](CO)[C@H](C(=O)N4CCOCC4)N[C@H]32)cc1,1[25 µM]
Cc1ccc(NC(=O)CNC(=O)c2cccc(C)c2)nc1,58*
O=C(COc1cccnc1[N+](=O)[O-])Nc1ncc(Cl)cc1Cl,-15
CCc1cnc(N2[C@H](C#N)[C@H](c3ccc(C#CCC4CCCC4)cc3)[C@H]2CO)s1,5[25 µM]
COc1ccc(OC)c(NC(=O)CN(Cc2ccc(F)cc2)C2CCCCC2)c1,20
C[C@@H]1CN([C@H](C)CO)C(=O)c2c(c3ccccc3n2C)-c2ccccc2CO[C@@H]1CN(C)C(=O)Nc1ccc(-c2ccccc2)cc1,-13
C[C@@H]1CN([C@@H](C)CO)C(=O)CCCn2cc(nn2)CO[C@@H]1CN(C)C(=O)c1cc(-c2ccccc2)on1,3[25 µM]
O=C(CCS(=O)(=O)c1ccccc1)N(CCCN1CCOCC1)c1nc2ccccc2s1,96*
Cc1ccc(C(OCC(O)CNCc2ccc(F)cc2)c2ccccc2)cc1 (configuration not stated),50*
CCC(=O)N1[C@@H]2c3ccc(-c4ccccc4)c(=O)n3C[C@@H]2[C@@H](CO)[C@@H]1C(=O)N(C)C,-7[25 µM]
O=[N+]([O-])c1ccc(Sc2ccncn2)c([N+](=O)[O-])c1,103*
O=C(NCc1ccc(F)cc1)[C@H]1N[C@H]2c3ccc(-c4ccccc4)c(=O)n3C[C@H]2[C@@H]1CO,-13[25 µM]
N#C[C@@H]1[C@H](c2ccc(C#CC3CCCC3)cc2)[C@@H](CO)N1C(=O)Nc1ccc(F)cc1,48*
COc1ccc(NC(=O)Nc2ccc3c(c2)C(=O)N([C@@H](C)CO)C[C@H](C)[C@@H](CN(C)S(=O)(=O)c2ccc(OC)cc2)O3)cc1,-6
O=C(Nc1cccc2cccnc12)c1ccc2c(c1)OCCO2,-40
Cn1cnc([N+](=O)[O-])c1S(=O)(=O)Oc1cccc2ccccc12,101*
N#C[C@H]1[C@H](c2ccc(C#Cc3ccccc3F)cc2)[C@H](CO)N1C(=O)C1CC1,63*[25 µM]
C[C@@H]1CCCCO[C@@H](CN(C)Cc2ccc(C(F)(F)F)cc2)[C@@H](C)CN([C@H](C)CO)C(=O)c2cc(NC(=O)Nc3cccc4ccccc34)ccc2O1,16[25 µM]
CC(C)(C)[S@](=O)N1Cc2cc(C(=O)NC3CCCCC3)nc(-c3cccc(Br)c3)c2[C@@H]1CCO,13
SMILES,BL2 CD40 inh
O=C(C1CCCC1)N1C[C@@H]2[C@H](c3ccccc31)[C@@H](CO)N2C(=O)Nc1cccc(F)c1,2
O=C(NC(CO)C(=O)OCc1ccccc1)OCc1ccccc1 (configuration not stated),3
CN(C)C(=O)c1cccc(-c2ccc(C3[C@H]4CNC[C@@H]3N4C(=O)Nc3cc(F)ccc3F)cc2)c1 (some centres not stated),6
C=C(CN(C)C)C(=O)c1ccc(C)cc1C,93*
O=C(Nc1cccc(C(F)(F)F)c1)OCc1ccncc1,3
O=C(c1cccc(OCc2ccccc2)c1)N1CCOCC1,-8
NC(c1csc(Nc2cc(Oc3ccccc3)ncn2)n1)c1ccccc1Cl (configuration not stated),-15
COc1ccc(-c2ccc3c(c2)[C@@H]2[C@@H](CCN2C(=O)C2CCOCC2)[C@H](CO)N3C)cc1,-10[25 µM]
CCC(C)NS(=O)(=O)c1ccc(NC(C)=O)cc1 (configuration not stated),8
CO[C@@H]1CN(C)C(=O)c2cc(NS(=O)(=O)c3cccc(Cl)c3)ccc2OC[C@H](C)NC[C@H]1C,-6[25 µM]
CCN1[C@@H]2c3ccc(C4=CCCCC4)c(=O)n3C[C@@H]2[C@@H](CO)[C@@H]1C(=O)OC,-1[25 µM]
Cc1ccc(C=C2C=C(c3ccccc3)OC2=O)cc1,-33
CCN(CC(=O)Nc1ccccc1C(F)(F)F)C(=O)Cc1sc(C)nc1-c1ccc(F)cc1,-13
COc1ccc(CNC(=O)C[C@H]2CC[C@@H](NC(=O)CN(C)C)[C@H](CO)O2)cc1,-9[25 µM]
C[C@H](CO)N1C[C@H](C)[C@H](CN(C)C)Oc2ccc(NC(=O)Nc3ccc4c(c3)OCO4)cc2C1=O,-4[25 µM]
COc1ccc(S(=O)(=O)N(C)C[C@@H]2Oc3ccc(NS(=O)(=O)c4c(C)noc4C)cc3C(=O)N([C@@H](C)CO)C[C@H]2C)cc1,0[25 µM]
Cc1ccc(S(=O)(=O)N2CCC(N3CCC(C)CC3)CC2)cc1,6
Cc1cc(NCCN2CCOCC2)n2c(nc3ccccc32)c1C#N,3
CCN1[C@@H]2Cn3c(ccc(-c4ccccc4F)c3=O)[C@H]1[C@@H](C(=O)N1CCCCC1)[C@@H]2CO,-6[25 µM]
OCC[n+]1ccc(/C=C/c2c[nH]c3ccccc23)cc1,5
O=C(Nc1ncccc1O)c1cc2ccccc2o1,-9
C[C@@H]1CN([C@H](C)CO)C(=O)c2cc(N(C)C)ccc2O[C@@H](C)CCCCO[C@H]1CN(C)C(=O)Cc1ccccc1,8
O=C(NC1CCCC1)[C@@H]1[C@@H](CO)[C@@H]2Cn3c(cccc3=O)[C@H]1N2CC1CCCC1,6[25 µM]
C[C@@H]1CN([C@@H](C)CO)C(=O)Cc2cc(NS(=O)(=O)c3cn(C)cn3)ccc2O[C@H]1CN(C)C(=O)NC1CCCCC1,-10[25 µM]
COCC(=O)N1[C@H](C#N)[C@H](c2ccc(C#Cc3ccccc3F)cc2)[C@@H]1CO,-40[25 µM]
SMILES,BL2 CD40 inh
N#C[C@@H]1[C@@H](c2ccc(C3=CCCCC3)cc2)[C@@H](CO)N1C(=O)NC1CCCCC1,-11
N#Cc1ccc(-c2ccc(C3[C@@H]4CN(C(=O)C5CCCC5)C[C@H]3N4)cc2)cc1 (some centres not stated),3
Cc1ccccc1-c1ccc([C@H]2[C@H]3CN(C(=O)Nc4cccc(F)c4)CC(=O)N3[C@H]2CO)cc1,12[25 µM]
C[C@@H]1CN([C@@H](C)CO)C(=O)c2c(c3ccccc3n2C)-c2ccccc2CO[C@H]1CN(C)C(=O)Nc1ccccc1C(F)(F)F,64*[25 µM]
O=C(C[C@@H]1C[C@@H]2c3cc(NC(=O)C4CCOCC4)ccc3O[C@@H]2[C@@H](CO)O1)NCc1cc(F)ccc1F,-7[25 µM]
O=S(=O)(Nc1nc2ccccc2[nH]1)c1ccccc1,10

# Screening data: PubChem BioAssay, Broad Institute
